Experimental data: PubChem BioAssay (NCI)
Compounds without any hit were thinned out: in the full panel of roughly 83,000, 20% have a hit.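 The endpoint reported here, percent growth, reads 100 for growth as untreated, 0 for no net growth and -100 for all cells dead.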 Active and inactive are the calls of the source. How the source made its calls: active means growth percent below 10; inactive means the rest.

How the values were obtained:
Assay in all cases: NCI-60 one-dose screen, 48 h (100 = growth as untreated, 0 = no growth, -100 = all killed)
Settings in all cases: 10 µM unless noted
[1] = tested on: SR leukemia
[2] = tested on: RPMI-8226 leukemia
[3] = tested on: OVCAR-8 ovarian
[4] = tested on: OVCAR-5 ovarian
[5] = tested on: OVCAR-4 ovarian
[6] = tested on: SK-OV-3 ovarian
[7] = tested on: IGROV1 ovarian
[8] = tested on: OVCAR-3 ovarian
[9] = tested on: HS 578T breast
[10] = tested on: NCI/ADR-RES ovarian
[11] = tested on: T-47D breast
[12] = tested on: BT-549 breast
[13] = tested on: MDA-MB-435 melanoma
[14] = tested on: SW-620 colon
[15] = tested on: MCF7 breast
[16] = tested on: HCT-116 colon
[17] = tested on: HCC-2998 colon
[18] = tested on: KM12 colon

Measured: growth

CS(=O)(=O)c1ccc(C(=O)N2N=C(c3ccccc3)CC2c2ccc3c(c2)OCO3)cc1 (stereo unspecified)
inactive: [1] 90.9% | [2] 95.7% | [3] 100% | [4] 100% | [5] 99.3% | [6] 83.7% | [7] 96.2% | [8] 106% | [9] 95.7% | [10] 103% | [11] 78.5% | [12] 86.3% | [13] 113% | [14] 100% | [15] 84.1% | [16] 81.7% | [17] 99.3% | [18] 93.6%

COc1ccc(C(=O)OC2C(OC3C(O)COC(O[C@H]4C[C@H]5[C@@H]6CC=C7C[C@@H](O)CC[C@]7(C)[C@H]6CC[C@]5(C)[C@H]4[C@H](C)C(=O)CCC(C)C)C3OC(N)=O)OCC(O)C2O)cc1 (stereo partly specified)
active: [1] -14.1% | [2] -32.8% | [6] -37.2% | [9] -29.9% | [11] 1.19% | [12] -2.62% | [13] -63% | [14] -62.1% | [15] -21.1% | [16] -7.43%
inactive: [3] 25.3% | [4] 36.3% | [5] 44.1% | [7] 19.5% | [8] 58.3% | [10] 86.2% | [17] 52.7% | [18] 27.4%

CCNC(=O)c1ccc2c(c1)nc(-c1ccc(Cl)cc1)n2-c1cc(C(C)(C)C)[nH]n1
active: [1] -11.8% | [10] 9.67% | [13] -20.6%
inactive: [2] 76.5% | [3] 77.1% | [4] 63.9% | [5] 70.9% | [6] 26.9% | [7] 47.7% | [8] 21.5% | [9] 59.7% | [11] 51.7% | [12] 41.8% | [14] 42.7% | [15] 14.7% | [16] 15.3% | [17] 63.4% | [18] 38.9%

COc1cc2c(c(OC)c1O)C(=O)C(OC)C(c1ccc(O)c(O)c1)O2 (stereo unspecified)
inactive: [1] 10.8% | [3] 17.1% | [4] 42.5% | [5] 37.8% | [6] 46.5% | [7] 14.1% | [9] 24.7% | [10] 16.6% | [11] 50.3% | [14] 22.6% | [15] 11% | [17] 20.1%
active: [2] -19.3% | [8] -24% | [12] -14.6% | [13] -23.8% | [16] 3.39% | [18] 8.81%

COc1ccc(-c2nc3c(c(-c4ccc(Cl)cc4)nn3-c3ccccc3)c(-c3ccc(O)cc3)c2C#N)cc1
active: [1] -29.9% | [2] -33%
inactive: [3] 61.3% | [4] 78.9% | [5] 47.5% | [6] 84.5% | [7] 72.4% | [8] 34.1% | [9] 24.6% | [10] 54.6% | [11] 24.6% | [12] 54.4% | [13] 44.3% | [14] 48.5% | [15] 13.6% | [16] 12% | [17] 70.3% | [18] 34.4%

CC1=C(O)C(=O)CC1
inactive: [1] 78.4% | [2] 110% | [3] 101% | [4] 112% | [5] 105% | [6] 107% | [7] 107% | [8] 115% | [9] 107% | [10] 106% | [11] 103% | [12] 89% | [13] 98.1% | [14] 108% | [15] 91.8% | [16] 105% | [17] 99.7% | [18] 104%

CCN(CC)c1ccc(/C=N/NC(=O)c2ccc(S(C)(=O)=O)cc2)c(O)c1
active: [1] 9.02% | [15] 8.79%
inactive: [2] 21% | [3] 16.8% | [4] 32.5% | [5] 34.7% | [6] 39% | [7] 21.2% | [8] 33.4% | [9] 68% | [10] 17.8% | [11] 30% | [12] 30.7% | [13] 37.2% | [14] 33.1% | [16] 18.4% | [17] 39.6% | [18] 25.9%

CN1CCC2(CC1)N=C(SCC(=O)Nc1cnc3ccccc3c1)C(c1ccc(Br)cc1)=N2
active: [1] -27% | [2] -7.88% | [13] 1.84% | [14] -6.58% | [15] -42.7% | [16] -90.7% | [17] -51.3%
inactive: [3] 19.9% | [4] 67.7% | [5] 65.8% | [6] 54.9% | [7] 16.2% | [8] 35.4% | [9] 24% | [10] 29.6% | [11] 10.5% | [12] 59.4% | [18] 41.6%

COC(=O)[C@@H](Cc1c[nH]c2ccccc12)NC(=O)/C=C/c1ccccc1
inactive: [1] 18.4% | [2] 14.3% | [3] 25.2% | [4] 36% | [5] 63.1% | [7] 29.1% | [11] 32.2% | [14] 27.5% | [15] 19.6% | [16] 16.8% | [17] 66% | [18] 27.3%
active: [6] 2.1% | [8] -5.22% | [9] -13% | [10] 4.17% | [12] -0.499% | [13] -84.3%

NS(=O)(=O)c1ccc(CCn2c(SCC(=O)N/N=C/c3cc4ccccc4[nH]3)nc3ccccc3c2=O)cc1
inactive: [1] 26.4% | [2] 24.4% | [3] 40.5% | [4] 113% | [5] 68.7% | [6] 95.4% | [7] 65.4% | [8] 68.6% | [9] 64.6% | [10] 99.8% | [11] 45.2% | [12] 74.3% | [13] 45.9% | [14] 71.9% | [15] 37.7% | [16] 29.6% | [17] 88% | [18] 50%

O=C1c2cccc3cccc(c23)C(=O)N1CCCCCCCCCCN1C(=O)c2cccc3cccc(c23)C1=O
inactive: [1] 96.8% | [2] 108% | [3] 104% | [4] 106% | [5] 95% | [6] 105% | [7] 110% | [8] 109% | [9] 99.1% | [10] 110% | [11] 97.7% | [12] 114% | [13] 104% | [14] 104% | [15] 86.9% | [16] 117% | [17] 112% | [18] 109%

COc1ccc(-c2cnc(-c3ccncc3-c3cccc(OC)c3)o2)cc1
active: [2] 8.95% | [6] -5.44% | [8] -13.1% | [13] 4.88% | [16] 4.92% | [18] -28.6%
inactive: [1] 10.2% | [3] 26% | [4] 57.4% | [5] 37.6% | [7] 37.1% | [9] 53.3% | [10] 10.1% | [11] 37.2% | [12] 37.1% | [14] 22.5% | [15] 16.4% | [17] 17.3%

COc1ccccc1/C=C/C(=O)CCC(=O)O
inactive: [1] 89.1% | [2] 98.8% | [3] 105% | [4] 104% | [5] 104% | [6] 98.5% | [7] 110% | [8] 107% | [9] 96% | [10] 107% | [11] 93.1% | [12] 113% | [13] 108% | [14] 107% | [15] 102% | [16] 101% | [17] 114% | [18] 114%

O=C1N(Cc2ccccc2Cl)c2ccccc2C12NN=C(c1ccccc1)S2 (stereo unspecified)
inactive: [1] 40% | [2] 66.3% | [3] 45.8% | [4] 78.6% | [5] 51.8% | [6] 83.2% | [7] 61.7% | [8] 68.7% | [9] 69.6% | [10] 45.2% | [11] 72.3% | [12] 70% | [13] 68.5% | [14] 47.6% | [15] 53.5% | [16] 43% | [17] 73.7% | [18] 50.8%

COc1ccc(-c2conc2-n2nc(-c3ccccc3)nc2-c2ccccc2)cc1
inactive: [1] 76.2% | [2] 106% | [3] 110% | [4] 104% | [5] 104% | [6] 107% | [7] 101% | [8] 131% | [9] 111% | [10] 99.1% | [11] 102% | [12] 104% | [13] 105% | [14] 104% | [15] 89.1% | [16] 97.2% | [17] 105% | [18] 110%

CCS(=O)(=O)Nc1cccc(Nc2c3cccc(C)c3nc3c(C)cccc23)c1OC
active: [1] 5.24% | [17] 1.62%
inactive: [2] 15.8% | [3] 24% | [4] 21% | [5] 83.5% | [6] 30.6% | [7] 36.2% | [8] 47.2% | [9] 61.2% | [10] 41.7% | [11] 22.2% | [12] 15.8% | [13] 54.9% | [14] 33.2% | [15] 11.6% | [16] 22.9% | [18] 15.4%

C=C1C(=O)O[C@H]2[C@H]1CC/C(COC(=O)NCc1[nH]nc3ccccc13)=C\CC[C@@]1(C)O[C@@H]21
inactive: [3] 35.3% | [4] 58.5% | [5] 67.9% | [6] 75.6% | [9] 62.5% | [10] 85.7% | [11] 37.4% | [12] 24.3% | [13] 37.3% | [15] 17.9% | [17] 87.5% | [18] 55.8%
active: [1] 4.38% | [2] -10.2% | [7] -20.8% | [8] 5.37% | [14] -28.9% | [16] -80.7%
